Screening results: PubChem BioAssay, National Center for Advancing Translational Sciences (NCATS)
In the library only some 1.3% were active in any assay of this set; here they are far more common.
pAkt inh = HTS Assay for Inhibitors of Akt Phophorylation: Primary Screen; Neuro2A IGF-stimulated pAkt S473 HTRF, 20 min; stronger effect = lower value; activity change, % for hits at 50 µM; hit rate 0.32% among 360,000; AID 651550, 2012; in the data active = activity change below about -80%; inconclusive = mostly about -51% to -80%; also: % is scaled to controls: 0 for no effect and ±100 for the full control effect
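Neuro2A cells in DMEM with 0.5% FBS, overnight at 37 deg C, given compound at single 50 µM final, then IGF (6 nM final) for 20 min at 37 deg C. Lysed; phospho-Akt Ser473 by HTRF after 24 h, 665/615 ratio.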
RXFP1 agonist = qHTS Assay for Agonists of the Relaxin Receptor RXFP1; HEK293T-RXFP1 cAMP TR-FRET, 30 min; response scale: percent of porcine relaxin response, buffer zero; Potency, µM (titrated, usually from 57.5 µM), for the others: at the highest dose activation, hits mostly activators; hit rate 0.3% among 370,000; active = well fitted activation curve with a large enough effect; inconclusive = small, poorly fitted or top-dose-only effect; also: potency is read from the fitted curve at half-maximal effect; % is scaled to controls: 0 for no effect and ±100 for the full control effect; nearly all actives have a fitted effect of over 60% in size
Target sequence (Q9HBX9 whole entry, looked up): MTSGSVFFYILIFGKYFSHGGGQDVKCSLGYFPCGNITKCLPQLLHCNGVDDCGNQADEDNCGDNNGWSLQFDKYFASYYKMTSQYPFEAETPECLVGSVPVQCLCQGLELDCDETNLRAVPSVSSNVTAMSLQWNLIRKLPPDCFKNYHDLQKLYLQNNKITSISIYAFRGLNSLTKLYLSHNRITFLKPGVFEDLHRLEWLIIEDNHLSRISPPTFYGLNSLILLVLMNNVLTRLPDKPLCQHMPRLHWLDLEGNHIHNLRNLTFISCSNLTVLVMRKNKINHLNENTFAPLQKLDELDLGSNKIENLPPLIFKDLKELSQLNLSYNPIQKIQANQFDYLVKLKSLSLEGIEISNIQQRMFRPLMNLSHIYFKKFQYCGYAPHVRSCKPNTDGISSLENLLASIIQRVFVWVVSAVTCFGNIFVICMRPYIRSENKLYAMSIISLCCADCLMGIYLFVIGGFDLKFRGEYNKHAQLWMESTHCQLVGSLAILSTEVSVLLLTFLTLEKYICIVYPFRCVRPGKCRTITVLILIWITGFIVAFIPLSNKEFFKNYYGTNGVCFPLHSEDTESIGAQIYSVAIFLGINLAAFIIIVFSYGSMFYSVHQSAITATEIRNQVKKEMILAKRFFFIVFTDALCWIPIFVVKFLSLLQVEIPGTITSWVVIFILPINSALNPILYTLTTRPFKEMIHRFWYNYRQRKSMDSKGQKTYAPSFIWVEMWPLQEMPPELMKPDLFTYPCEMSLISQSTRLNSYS
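HEK293 cells stably expressing RXFP1, treated 30 min at 37C with compounds plus PDE4 inhibitor Ro 20174; cAMP measured by HTRF TR-FRET. Normalized to buffer and 29 nM porcine relaxin; EC50 by Hill fit.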
gsp antag = qHTS for Antagonists of gsp, the Etiologic Mutation Responsible for Fibrous Dysplasia/McCune-Albright Syndrome: qHTS | hit rate 0.4% among 340,000 | gsp-mutant cells, cAMP HTRF, 30 min | Potency, µM (highest dose often 76.9 µM), inactives show top-dose activity change, negative = inhibition, most hits filed as inhibitors; calls by dose curve; cell line not stated here;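 also: intracellular cAMP measured with PDE inhibitor Ro 20-1724 present during compound exposure; potency is read from the fitted curve at half-maximal effect; % is scaled to controls: 0 for no effect and ±100 for the full control effect; nearly all actives have a fitted effect of over 65% in size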
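Measurement of cellular cAMP by homogeneous time-resolved fluorescence following a 30 min compound exposure at 37C. The PDE inhibitor […] was present throughout; the assay buffer was DPBS with 0.05% BSA and 0.005% Tween 20.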
RXFP1 antag = qHTS Assay for Antagonists of the Relaxin Receptor RXFP1; activity change, negative = inhibition, % at 57.5 µM; hit rate 0.59% among 350,000; HEK293-RXFP1, relaxin-stimulated cAMP HTRF, 30 min; stronger effect = lower value; Relaxin receptor 1 (Homo sapiens), Q9HBX9;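 active = activity change of -60% or lower, but not beyond a set lower limit; inconclusive = change between -60% and -40%, or beyond the set limit; inactive = change above -40%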; also: % is scaled to controls: 0 for no effect and ±100 for the full control effect
TSHR antagonist = Antagonists of the Thyroid Stimulating Hormone Receptor: HTS campaign; activity change, negative = inhibition, % at 11.5 µM; TSHR-expressing cells, TSH-stimulated cAMP HTRF, 2 h; stronger effect = lower value; Thyrotropin receptor (Homo sapiens), P16473; AID 504810, 2011; hit rate 0.2% among 330,000;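 active = activity change below a set negative limit, meaning inhibition stronger than a set level, cut at about -70% in these data; inconclusive = activity change between two set negative limits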; also: % is scaled to controls: 0 for no effect and ±100 for the full control effect
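Antagonism was scored as loss of TSH-driven cAMP in TSHR cells, stimulated with 4nM TSH (EC80) for 2 hours at 37 deg C and detected by homogeneous HTRF competition immunoassay.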
gsp ag = qHTS for Agonist of gsp, the Etiologic Mutation Responsible for Fibrous Dysplasia/McCune-Albright Syndrome: qHTS; gsp mutant cells, cAMP HTRF, 30 min; Potency, µM (titrated, usually from 76.9 µM), for the others: top-dose activation (cAMP increase), actives largely listed as activators; hit rate 0.13% among 340,000; AID 624287, 2012; active = well fitted activation curve with a large enough effect; inconclusive = small, poorly fitted or top-dose-only effect, or another doubt; inactive = no such curve, though single readings can be large or run the other way; cell line not stated here;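 also: phosphodiesterase inhibitor Ro 20-1724 added with compounds to block cAMP breakdown; potency is read from the fitted curve at half-maximal effect; nearly all actives have a fitted effect of over 60% in size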
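Cells stably selected in G418 were plated at 2000/well, grown 16-24 hr, then given compounds in DMSO with the PDE inhibitor […] (300 uM solution added) for 30 min at 37C; cAMP was read by HTRF.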
Starred values were filed as active, the others as inactive; i = inactive; ? = inconclusive; / = no result given; [ ] = another dose, or the depositor's remark.

SMILES	pAkt inh	RXFP1 agonist	gsp antag	RXFP1 antag	TSHR antagonist	gsp ag
COC(=O)c1cccc(NC(=O)CSc2nnc(COc3ccccc3)n2C)c1	i	-1.3%	-9.5%	-12.8	1.0	-15.9%
COc1ccc2cnn(-c3ccc(OC(F)(F)F)cc3)c(=O)c2c1OC	i	1.7%	3.9%	-11.8	-9.5	?
CCN(CC)C(=O)C1CCCN(C/C=C/c2ccccc2)C1 (stereo unspecified)	-104.6%*	2.2%	8.5%	-5.8	1.3	5.4%
COC(=O)c1ccc2c(=O)n(CCCCCC(=O)N3CCN(c4ccccc4)CC3)c(=O)[nH]c2c1	i	0.3%	8.91µM*	-5.7	4.8	0.7%
CCOc1ccc(CCNS(=O)(=O)c2cnc[nH]2)cc1OCC	-132.3%*	3.8%	18.9%	6.5	-0.5	11.6%
CCn1c(SCC(=O)Nc2ccc(OC)cc2)nc2c1c(=O)n(C)c(=O)n2C	i	29.9%	6.3%	3.5	4.9	11.3%[15.4 µM]
CNc1oc(-c2cccs2)nc1S(=O)(=O)c1ccccc1	i	2.3%	-45.1%	-6.3	-14.8	0.8%[15.4 µM]
Cc1cccc(-c2cccc(NC(=O)C3CCCN(C(=O)c4cccnc4)C3)c2)c1 (stereo unspecified)	i	-0.2%	-11.9%	6.6	10.8	?
COC(=O)C1=C(C)N=C2SC(C#N)=C(N)N2C1c1cccc(OC)c1 (stereo unspecified)	-114.7%*	2.4%	-5.5%	4.6	0.5	-35.6%
COc1cc(C(=O)NCCNC(=O)c2cnccn2)cc(OC)c1OC	i	1.1%	9.7%	11.0	-81.8*	11.3%[15.4 µM]
O=C(CCn1c(=S)[nH]c2cc3c(cc2c1=O)OCO3)NCCc1ccccc1Cl	i	/	/	-13.3	/	-36.5%
COC(=O)c1c(NC(NC(=O)CC(C)C)C(Cl)(Cl)Cl)sc2c1CCC2 (stereo unspecified)	i	0.0%	?	/	-47.1	-11.8%
Nc1nc(-c2ccc(F)cc2)cc(C(F)(F)F)n1	i	1.2%	-1.1%	-10.6	-7.2	-18.3%
O=C(N/N=C/c1ccc(OC(=O)c2ccccc2Cl)cc1)c1cc(O)cc(O)c1	i	1.6%	-10.8%	-85.0*	-15.6	-5.2%[15.4 µM]
COc1cc(C(=O)Nc2cccc(-c3nnc(-c4ccco4)o3)c2)ccc1OC(C)=O	i	4.5%	-23.5%	-65.0*	-14.3	-9.3%[15.4 µM]
Cc1noc(C)c1S(=O)(=O)N(C)C[C@H]1Oc2ccc(NS(=O)(=O)c3ccccc3)cc2C(=O)N([C@H](C)CO)C[C@@H]1C	i	/	10.4%	/	23.4	/
CNCCCOc1ccc(Cl)cc1C(C)(C)C	i	3.0%	21.1%	-85.2*	-6.8	16.5%
CCOc1cccc(C2/C(=C(/O)c3ccc4c(c3)CC(C)O4)C(=O)C(=O)N2Cc2ccncc2)c1 (stereo unspecified)	i	?	-12.9%	11.9	2.6	5.01µM*
COc1cc(C(=O)Nc2ccc(-c3nnc(-c4ccco4)o3)cc2)cc(OC)c1OC	-101.9%*	0.5%	-6.8%	-8.3	-2.9	-2.7%
CC1Cc2nc(SCC(=O)NCC3CCCO3)n(C)c(=O)c2S1 (stereo unspecified)	i	5.1%	2.1%	2.3	19.7	10.3%
CC(C)CCC(CCNCc1ccccn1)c1ccc(Cl)cc1 (stereo unspecified)	i	-1.2%	2.8%	-68.6*	7.0	16.0%
CCCn1c(SCC(=O)Nc2ccc(NC(=O)CC)cc2)nc2c1c(=O)n(C)c(=O)n2C	i	20µM*	4.8%	-1.1	30.6	19.6%[15.4 µM]
COc1cc(C2C(C#N)=C(N)Oc3c2ccc2ccccc32)ccc1OCC(=O)Nc1ccccc1C (stereo unspecified)	-104.1%*	1.1%	-7.5%	-9.1	30.4	-13.5%
Cc1ccc(/C(O)=C2\C(=O)C(=O)N(CC(C)O)C2c2cccc(F)c2)cc1 (stereo unspecified)	-112.7%*	14.7%	20.8%	21.0	12.2	?
C[C@H]1C[C@H](O)c2ccsc2S1(=O)=O	/	/	/	-9.1	/	/
SMILES	pAkt inh	RXFP1 agonist	gsp antag	RXFP1 antag	TSHR antagonist	gsp ag
CCOc1cc(CNc2ccc(N3CCCCC3)cc2)cc(Br)c1OCC(=O)NC(C)(C)C	i	3.2%	-8.8%	-4.5	-4.1	-2.1%
O=C1CCC(C(=O)N2CCCC(N3CCN(c4cccc(C(F)(F)F)c4)CC3)C2)=NN1 (stereo unspecified)	i	0.3%	5.0%	-6.5	6.1	4.47µM*
CCOC(=O)CSc1nc(=O)n2ccc(C)cc2n1	i	15.8%	-5.2%	-71.9*	-0.9	?
COc1ccc(OC)c(S(=O)(=O)N2CCC(C(=O)Nc3ccc(C)c(C)c3)CC2)c1	i	-0.1%	28.2µM*	-0.7	-9.3	8.9%
Cc1cccc(NC(=O)c2cccc(NC(=O)Cc3cccs3)c2)c1	i	0.3%	-12.3%	-107.5*	0.1	18.8%
O=C(CCCCCn1c(=S)[nH]c2ccc(N3CCOCC3)cc2c1=O)NCc1ccc(Cl)cc1	i	14.0%	10.4%	-92.4*	24.3	-1.2%[15.4 µM]
Cc1c(CCC(=O)O)c(=O)oc2cc3occ(-c4ccc(Cl)cc4)c3cc12	i	0.1%	-31.7%	15.3	-12.7	26.2%
Cc1ccc(NC(=O)CSc2nc3c(c(=O)[nH]2)CCC3)c(C)c1	i	2.4%	-12.1%	-9.1	-13.1	?
CCn1c(=O)c2sccc2n2c(CCCC(=O)Nc3ccc(OC)c(OC)c3)nnc12	/	5.1%	/	3.3	/	/
CC(=O)N1CCc2cc(CNS(=O)(=O)c3ccc(C(C)(C)C)cc3)ccc21	/	3.3%	/	10.0	/	/
O=C(/C=C/c1ccccc1)Nc1nc2n(n1)C(c1ccc(F)cc1)C=C(c1ccccc1)N2 (stereo unspecified)	/	-3.7%	/	0.8	/	/
Cc1ccc(Cl)cc1N1CCN(C(=O)c2ccc(C)c(-n3c(C)nc4cccnc43)c2)CC1	/	-0.7%	/	-64.3*	/	/
COc1cccc(CN2CC(C(=O)N(C)Cc3ccc(C)cc3)CCC2=O)c1 (stereo unspecified)	i	-1.6%	0.3%	10.4	-7.8	19.9%
O=C(CCCn1c(=O)c2cccn2c2ccccc21)NCCc1ccc(Cl)cc1	/	-0.5%	/	-71.1*	/	/
CCN(C(=O)c1cc(S(=O)(=O)N2CCOCC2)cn1C)c1ccc(OC)cc1	/	-0.9%	/	-1.4	/	/
CSCSC1=C(C#N)C(c2ccccc2Cl)C(C(C)=O)=C(C)N1 (stereo unspecified)	-106.0%*	0.9%	-4.2%	18.1	-79.8*	0.0%
CCCCCCCCC[n+]1cccc2c3ccccc3ccc21	i	0.0%	-14.0%	-60.1*	-26.6	-1.2%
COc1ccccc1-c1cn(C(C)(C)C)nc1C	i	-2.7%	6.4%	7.5	-15.9	?
CCOC(=O)/C=C/C(=O)Nc1ccc(Oc2ccccc2)cc1	i	2.6%	-1.0%	-64.0*	-26.0	-15.3%[15.4 µM]
